Most compounds without a hit are left out; they make up all but 1.1% or so of the library.
OPRM1-OPRD1 ag: agonists of OPRM1-OPRD1 heterodimerization, primary screen, cell-based, luminescence. Mu-type opioid receptor (Homo sapiens) + Delta-type opioid receptor (Homo sapiens), …. cells. activation, % at 9.3 µM. 340,000 tested, 0.3% active. AID 504326, 2011; in the data active = activation above about 18%;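 note: 0% = vehicle-treated cells and 100% = reference agonist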
HTR5A inv ctr: HTR5A inverse agonists in luminescence cell assay, primary screen, counter-screen for OPRM1-OPRD1 heterodimer inverse agonist project, full-deck HTS; inhibition, % at 9.3 µM; 340,000 tested, 0.083% active; AID 504634, 2011; HTR5A cell line, inverse agonism; in the data active = inhibition mostly above about 23%, no sharp cut-off; inactive = mostly below about 18%;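 note: 0% = cells with DMSO and 100% = no-cell wells with DMSO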
OPRM1-OPRD1 inv: inverse agonists of MOR-DOR heterodimerization, primary screen, cell-based, luminescence; AID 504357, 2011; 340,000 tested, 0.21% active; cell-based MOR-DOR heterodimer luminescence, inverse agonism; inhibition, % at 9.3 µM; in the data active = inhibition above about 22%, passing the limit was not always enough;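 note: 0% = cells with DMSO and 100% = wells without cells with DMSO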
HTR5A ag ctr: HTR5A agonists in luminescence cell assay, primary screen, counter-screen for OPRM1-OPRD1 heterodimer agonist project, full-deck HTS. 5-hydroxytryptamine receptor 5A (Homo sapiens), P47898. cell-based. activation, % at 9.3 µM. 340,000 tested, 0.61% active. AID 504692, 2011; in the data active = activation mostly above about 9.5%, no sharp cut-off; inactive = mostly below about 7.6%;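 note: 0% = cells with vehicle only and 100% = reference agonist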
MOR-DOR inv conf: inverse agonists of MOR-DOR heterodimerization, confirmation, cell-based, luminescence; 580 tested, 20% active; inhibition, % at 9.3 µM; cells expressing OPRM1/OPRD1 heterodimer; shares compounds with OPRM1-OPRD1 inv; in the data active = inhibition above about 32%;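 note: 0% = cells with DMSO and 100% = wells lacking cells with DMSO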
HTR5A inv ctr2: HTR5A inverse agonists, counter-screen for OPRM1-OPRD1 inverse agonist project, cell-based, luminescence; HTR5A-expressing cells, inverse agonism; 580 tested, under 10 active; inhibition, % at 9.3 µM; shares compounds with OPRM1-OPRD1 inv; call rule not given here;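 note: 0% = cells with DMSO and 100% = no-cell wells with DMSO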
An asterisk follows results filed as active; i = inactive; . = no result given.

SMILES | OPRM1-OPRD1 ag | HTR5A inv ctr | OPRM1-OPRD1 inv | HTR5A ag ctr | MOR-DOR inv conf | HTR5A inv ctr2
CC(O)(P(=O)(O)O)P(=O)(O)O | 0 | -2 | 0 | 1 | . | .
O=c1[nH]c(-c2ccccn2)nc2sc(-c3ccccc3)cc12 | -6 | -6 | 33* | 2 | 6 | 2
O=C(CC(c1ccccc1)c1cc(Cl)ccc1O)NCCCN1CCOCC1 (stereo unspecified) | 0 | 12 | 2 | -3 | . | .
CN(C)c1ccc(N=Nc2ccc(S(N)(=O)=O)cc2)cc1 | -1 | 26 | 5 | -11 | . | .
N#CC1(Nc2cccc(Br)c2)C(=O)Nc2ccccc21 (stereo unspecified) | -9 | -13 | 50* | -9 | -1 | 4
COc1ccccc1/C=C/C(=O)OCC(=O)N1c2ccccc2CC1C (stereo unspecified) | -5 | -15 | 20 | 6 | . | .
O=C(CN1C(=O)C(=O)c2ccccc21)c1ccc(Cl)cc1 | -8 | 1 | 46* | 1 | -79 | -9
Cc1ccc(S(=O)(=O)/N=C2\C=C(NS(=O)(=O)c3ccccc3)C(=O)c3ccccc32)c(C)c1 | -6 | 22 | 30* | -6 | -7 | -6
COc1ccc(N=C2C(=O)Nc3c(C)cccc32)cc1 | -11 | 25 | 62* | -7 | 51* | 24
CN1CCN(CC(=O)n2c3c(c4ccccc42)CCCC3)CC1 | 3 | -17 | -17 | 7 | . | .
Cc1ccc(C(=O)COC(=O)CCS(=O)(=O)c2ccccc2)cc1[N+](=O)[O-] | -11 | 28 | 42* | -6 | -343 | 11
CN1C(=O)C(O)(C2COC(C)(C)CC2=O)c2cc(Br)ccc21 (stereo unspecified) | -19 | 7 | 81* | -7 | 69* | -5
CCc1ccc(NC(=O)Cn2c(=O)n(CCC(=O)NC3CCN(Cc4ccccc4)CC3)c(=O)c3ccccc32)cc1 | -3 | 18 | 14 | 0 | . | .
C=CCn1c(SCC(=O)NCC2CCCO2)nc2c([nH]c3ccccc32)c1=O (stereo unspecified) | -3 | 15 | 14 | -1 | . | .
CC(C)(C)OC(=O)C[C@@H]1C/C=C\C[C@H](CC(=O)N(CCO)Cc2ccccc2)C(=O)NC[C@@H](c2ccccc2)OC1=O | -12 | 36 | 56* | -10 | -427 | -1
O=C(COC(=O)c1ccccc1)c1ccc(S(=O)(=O)N2CCCCC2)cc1 | -7 | -10 | 46* | -3 | 32* | 2
COc1ccccc1CC(=O)N1CCN(c2ccccc2)CC1 | -4 | 3 | 21 | -1 | . | .
CCC(C)c1ccc(O)c(NC(=S)NC(=O)c2cccnc2)c1 (stereo unspecified) | -9 | 19 | 47* | -7 | i | -3
O=S(=O)(Nc1cccc2ncccc12)c1cccs1 | -10 | 21 | 47* | -10 | -196 | -13
S=C1NCCc2ccccc2C1c1ccccc1Cl (stereo unspecified) | -9 | -27 | 44* | -2 | 5 | 10
Cc1ccc(NC(=S)NNC(=O)c2nn(C)cc2Cl)cc1 | -5 | 24 | 29* | -7 | -9 | 7
O=C(CCN1C(=O)C2C3CCC(C3)C2C1=O)OCC(=O)c1cccc([N+](=O)[O-])c1 (stereo unspecified) | -12 | 14 | 62* | 0 | -8 | 7
Cc1c(C)c2ccc(OCC(=O)Nc3ccc(N4CCC(C)CC4)cc3)cc2oc1=O | 4 | 6 | -19 | 5 | . | .
COc1ccc(NC(=O)/C(Cl)=C(/Cl)S(=O)Cc2ccc(Cl)cc2)cn1 (stereo unspecified) | -8 | 11 | 41* | -4 | -13 | 14
O=C(COC(=O)c1ccccc1F)c1ccc(-n2nncc2-c2ccco2)cc1 | -6 | 23 | 33* | 1 | 7 | -7
SMILES | OPRM1-OPRD1 ag | HTR5A inv ctr | OPRM1-OPRD1 inv | HTR5A ag ctr | MOR-DOR inv conf | HTR5A inv ctr2
Cc1ccc2[nH]c(O)c(N=Nc3ccccc3C)c2c1 | -5 | 1 | 32* | 3 | 4 | 4
Cn1c(N=Nc2ccccc2)nc2ccccc21 | -10 | -17 | 43* | 7 | -25 | -13
COc1ccccc1N(/N=C1\Sc2ccccc2C1=O)C(C)=O | -15 | 17 | 75* | -9 | -18 | -6
CN1CCN(Cc2c(C(=O)N/N=C/c3cccc(Br)c3)nnn2-c2nonc2N)CC1 | 1 | 1 | -4 | 0 | . | .
COc1ccc(Cl)cc1NC(=O)CSc1nnc(-c2ccco2)o1 | -1 | -12 | 2 | -3 | . | .
CCNC(=S)NNc1nnc(-c2ccccc2)c(-c2ccccc2)n1 | -10 | 17 | 50* | 2 | 29 | 8
CCNc1nc2c(c(=O)n(C)c(=O)n2C)n1CCCc1ccccc1 | 0 | 3 | -2 | -1 | . | .
CNS(=O)(=O)c1cccc(C(=O)OCC(=O)c2ccc(S(=O)(=O)N3CCCCC3)cc2)c1 | -10 | 13 | 53* | -5 | 24 | 18
O=C(NCc1ccc2c(c1)OCO2)c1nc(S(=O)(=O)Cc2ccccc2)ncc1Cl | -5 | -6 | 27 | 2 | . | .
C=CCSc1cc(C)nc2c(-c3ccc(Cl)cc3)c(C)nn12 | -5 | 38 | 28* | 0 | -52 | -2
CCn1c(Cl)c(C=O)s/c1=N\S(=O)(=O)c1ccccc1 | -6 | 6 | 34* | -2 | 20 | 16
O=C(CSc1nnc(NC(=O)C2CCC2)s1)Nc1ccccc1F | 1 | -11 | -7 | 4 | . | .
O=C(COc1ccccc1)OCC(=O)c1ccc(S(=O)(=O)N2CCCCC2)cc1 | -19 | 6 | 80* | -2 | -27 | -135
O=C(CC1(O)C(=O)Nc2cc(Cl)cc(Cl)c21)c1ccncc1 (stereo unspecified) | -5 | 1 | 29* | -2 | -4 | -9
COc1ccc(NS(=O)(=O)c2cc(NC(=O)c3ccc(F)cc3)ccc2OC)cc1 | -1 | -16 | 6 | 5 | . | .
O=C(NC(=S)Nc1ccccc1O)c1cncc(Br)c1 | -8 | 10 | 41* | -4 | -99 | -32
O=C(Nc1ccccc1)C1C2/C=C\CCCCC21 (stereo unspecified) | 4 | -45 | -26 | -3 | . | .
Cc1ccc(-c2cc3c(nn2)-c2ccccc2C3=O)cc1 | -19 | -3 | 99* | 1 | -25 | -5
O=C1Nc2ccccc2C1=O | -10 | -4 | 55* | -2 | 33* | 11
Cc1cc(C)c(C)c(S(=O)(=O)N2CCC(C(=O)Nc3ccncc3)CC2)c1C | 0 | -9 | 2 | 3 | . | .
CCc1ccccc1Nc1nn2c(=O)c3ccc(C(=O)NCc4ccccn4)cc3nc2s1 | -2 | 15 | 11 | -4 | . | .
COc1ccc(CNC(=O)[C@]2(C)CCC[C@@]3(C)C4CC[C@@]5(C)C[C@]4(CCC32)CC5=O)cc1 (stereo partly specified) | 0 | -4 | 0 | 1 | . | .
